# Test results from ChEMBL document CHEMBL3433997, “St. Jude Leishmania screening dataset” (2016).
# Molecular target: Glucose transporter (Leishmania mexicana) (UniProt O61059)
# Assay: ST_JUDE_LEISH: Cytotoxicity at 2uM final concentration against transgenic Leishmania Mexicana promastigotes LmGT2 that are glucose transport deficient and complemented with the L. Mexicana glucose transporter 2. Activity is measured by DNA content using SYBR green in vitro
# Format: functional
row,Compound,inhibition
1,CCc1cccc(-n2c(=O)c3cccnc3n2CC(=O)NC2CCCC2)c1,4.05%
2,CCCCc1ccc(C(=O)Nc2ccc3nc(N4CCN(C)CC4)cc(C)c3c2)cc1,3.48%
3,O=c1c2c([nH]c3cc(Cl)ccc13)CCCC2,3.09%
4,CCOc1ccc2c(N/N=C/c3cccc([N+](=O)[O-])c3)cc(C)nc2c1,4.14%
5,COc1ccc(Nc2nc(NCc3cccc(NS(C)(=O)=O)c3)cc(-c3ccc(OC)cc3)n2)cc1,1.09%
6,COc1ccc(CCn2c(=N)c(C(=O)NC3CCCC3)cc3c(=O)n4ccccc4nc32)cc1,5.98%
7,CC(O)C1CCCCN1C(=O)c1ccc(-c2cccc(-c3nc4cc(F)ccc4[nH]3)c2)cc1 (stereo not given),3.89%
8,COc1cccc(Nc2nc(C)cc(NCc3ccc(-c4c(C)noc4C)cc3)n2)c1,3.73%
9,Cc1ccc2nc(-c3ccc(C(=O)NC4CCN(Cc5ccccc5)CC4)s3)[nH]c2c1,1.22%
10,O=S(=O)(c1ccc(Oc2ccccc2)cc1)N(CCC(O)(C(F)(F)F)C(F)(F)F)Cc1cccc(O)c1,-4.58%
11,CC(=O)c1cccc(S(=O)(=O)NCCCNc2nc3cc(C)cc(C)c3cc2C#N)c1,-1.77%
12,CC1CCNc2ccc(Cc3cnc(N)nc3N)cc21 (stereo not given),2.05%
13,CCOc1cc(C(=O)Nc2ccccc2N2CCN(S(C)(=O)=O)CC2)cc(OCC)c1OCC,3.43%
14,O=C(NCC1CCN(CCN2CCc3ccc4c(c3C2)OCO4)CC1)c1ccc(-c2ccc(C(F)(F)F)cc2)cc1,1.81%
15,Cc1nc(-c2ccc(-c3ccc(C(=O)Nc4ccc(C(C)C)c(OCCN(C)C)c4)cc3)c(C)c2)no1,2.51%
16,Cc1cc(N[C@@H](CC(C)C)C(=O)NCCc2ccccc2)nc(NCCc2cccs2)n1,5.46%
17,CCC(C)NS(=O)(=O)c1ccc2nc(Nc3ccc(C)c(Cl)c3)n([C@H](C)C(C)(C)C)c2c1 (stereo not given in full),0.57%
18,Cc1cc(C(=O)Nc2ccc3c(c2)CCN3C2CCN(Cc3csc4ccccc34)C2)no1 (stereo not given),1.87%
19,Cc1cc(CNCCCCCCCNCc2cccc([N+](=O)[O-])c2)ccc1O,-1.43%
20,CN(C)Cc1ccc(-c2cccc(Nc3nccc(NCC(O)c4ccccc4)n3)c2)cc1 (stereo not given),0.25%

row,Compound,inhibition
1,CCOC(=O)c1ccc(NC(=O)Nc2cccc(-c3ccc(-c4nc5ccccc5[nH]4)cc3)c2)cc1,3.89%
2,CCCCCCN1CCC(CNCc2cccc(Cl)c2)CC1,1.97%
3,CN1CCC(c2c[nH]c3ccc(NC(=O)Nc4ccc(-c5ccncc5)c(Cl)c4Cl)cc23)CC1,4.75%
4,Cc1ccc(NC(C)C(=O)Nc2ccc(C#N)cc2)cc1S(=O)(=O)N1CCCCC1 (stereo not given),58.8%
5,Cc1cc(Nc2ncc(Cl)c(Nc3ccccc3C(N)=O)n2)n[nH]1,3.02%
6,Cc1cccc2[nH]c(-c3cc(-c4cn[nH]c4)cnc3N)nc12,2.33%
7,CSc1ccc(CN2CCC(NC(=O)c3ccc(-c4cccc(Cl)c4)s3)CC2)cc1,2.36%
8,Cc1cc(N/N=C/c2ccccc2[N+](=O)[O-])c2ccccc2n1,2.51%
9,O=C(c1cc(-c2ccco2)n[nH]1)N1CCN(S(=O)(=O)c2ccc(Br)cc2)CC1,7.48%
10,COc1cc(C(C)C)ccc1C1CCN(CCCCNC(=O)c2ccc(NC(=O)c3ccc(Cl)cc3)cc2)CC1,3.65%
11,OCCc1ccc(Nc2nccc(-c3nnc4ccccn34)n2)cc1,6.32%
12,COc1ccc(-n2nc(C(=O)NCCC3=CCCCC3)c3ccccc3c2=O)cc1,-0.39%
13,CC(C#N)Cc1ccc(-c2cnc(N)c3cc(-c4ccnc(N)n4)ccc23)cc1 (stereo not given),-0.93%
14,CCN(C(=O)CSc1cc(C)c2cc(C)cc(C)c2n1)C1CCS(=O)(=O)C1 (stereo not given),-0.42%
15,Cc1ccc(NC(=O)c2cnc(N3CCN(c4ccncc4)CC3)c(Cl)c2)cc1,17.1%
16,CCCCNc1c(C(=O)OCC)c(C)nc2c1[nH]c1ccccc12,-0.65%
17,CC(C)C(C(=O)Nc1ccc2c(c1)OCO2)c1ccc(Cl)cc1 (stereo not given),1.99%
18,COc1ccccc1C1CC(c2ccc(Br)cc2)=NN1C(=O)c1ccccc1 (stereo not given),0.92%
19,COc1ccccc1C1CCN(C2CCC(NC(=O)/C=C/c3cc(F)c(F)cc3F)CC2)CC1 (stereo not given),2.21%
20,Fc1cccc(C=NNc2ccnc3cc(Cl)ccc23)c1,0.64%
